Outcome and AC50 data for 18 compounds are collected here from PubChem BioAssay (EPA / NIEHS).

Read-out in test [1]: Thyroid Hormone Responsive (THRSP), THRSP (gene 7069)
The experiment in a line: LTEA_HepaRG_THRSP: Life Technologies and Expression Analysis (LTEA) Assay for Thyroid Hormone Responsive (THRSP) using HepaRG (AID 2283536; active = hit-call score of the fitted dose curve at least 0.9, where 1 is the maximum; inactive = score below 0.9). The conditions noted are these: mRNA level, 48 h; actives raise or lower the signal. A digest of the protocol:
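Differentiated HepaRG cells treated 48 h in serum-free induction medium with 8 half-log concentrations up to 100 uM (0.5% DMSO), duplicates. THRSP mRNA by TaqMan qRT-PCR normalised to ACTB, GAPDH, POLR2A; bidirectional fit versus DMSO.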

Read-out in test [2]: Cellular tumor antigen p53 (Homo sapiens) (UniProt P04637)
The experiment in a line: LTEA_HepaRG_TP53: Life Technologies and Expression Analysis (LTEA) Assay for Tumor Protein P53 (TP53) using HepaRG (AID 2283537; active = hit-call score of the fitted dose curve at least 0.9, where 1 is the maximum; inactive = score below 0.9). The following applies: mRNA level, 48 h; actives raise or lower the signal. The method, boiled down:
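Gain or loss of TP53 mRNA signal is scored relative to 0.5% DMSO after 48 h chemical treatment of HepaRG liver cells, tested in duplicate at eight half-log concentrations up to 100 uM.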

Read-out in test [3]: UDP glucuronosyltransferase (UGT1A1), UGT1A1 (gene 54658)
The experiment in a line: LTEA_HepaRG_UGT1A1: Life Technologies and Expression Analysis (LTEA) Assay for UDP glucuronosyltransferase (UGT1A1) using HepaRG (AID 2283538; active = hit-call score of the fitted dose curve at least 0.9, where 1 is the maximum; inactive = score below 0.9). The conditions noted are these: mRNA level, 48 h; actives raise or lower the signal. A digest of the protocol: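 Human liver HepaRG cultures receive test chemical for 48 h, up to 100 uM in 0.5% DMSO, with phenobarbital induction controls. UGT1A1 mRNA is measured by qRT-PCR and normalized to ACTB, GAPDH and POLR2A.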

Read-out in test [4]: UDP glucuronosyltransferase (UGT1A6), UGT1A6 (gene 54578)
The experiment in a line: LTEA_HepaRG_UGT1A6: Life Technologies and Expression Analysis (LTEA) Assay for UDP glucuronosyltransferase (UGT1A6) using HepaRG (AID 2283539; active = hit-call score of the fitted dose curve at least 0.9, where 1 is the maximum; inactive = score below 0.9). The following applies: mRNA level, 48 h; actives raise or lower the signal. A digest of the protocol: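 Differentiated HepaRG cells, ~100,000/well, were exposed for 48 h in serum-free induction medium with 0.5% DMSO to 8-point half-log series topping at 100 uM, in duplicate. mRNA measured by Fluidigm TaqMan qRT-PCR, normalized to ACTB, GAPDH and POLR2A.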

Read-out in test [5]: X-box binding protein 1 (XBP1), XBP1 (gene 7494)
The experiment in a line: LTEA_HepaRG_XBP1: Life Technologies and Expression Analysis (LTEA) Assay for X-box binding protein 1 (XBP1) using HepaRG (AID 2283540; active = hit-call score of the fitted dose curve at least 0.9, where 1 is the maximum; inactive = score below 0.9). The following applies: mRNA level, 48 h; actives raise or lower the signal. A digest of the protocol: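 Differentiated human HepaRG cells in serum-free induction medium exposed 48 h in duplicate to eight half-log concentrations up to 100 uM in 0.5% DMSO. XBP1 mRNA measured by Fluidigm TaqMan qRT-PCR, normalized to ACTB, GAPDH, POLR2A; bidirectional fitting against DMSO.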

A short description of test [6]: LTEA_HepaRG_LDH_cytotoxicity: Cytotoxicity Assessment in the Life Technologies and Expression Analysis (LTEA) Assay (AID 2283563).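 As to AC50: LDH activity released into spent culture medium as a marker of cell death.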 The method, boiled down:
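Differentiated HepaRG cells in serum-free induction medium, exposed 48 h in duplicate to 8 half-log concentrations up to 100 uM in 0.5% DMSO. Cytotoxicity from LDH measured in spent medium, fit relative to DMSO.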

The nature of test [7]: ATG_XTT_Cytotoxicity: Cytotoxicity Assessment in the Attagene TRANS-FACTORIAL HepG2 Assay (AID 2283584).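 As to AC50: XTT signal for cell number as viability in transfected HepG2 cells; cells exposed to compound for 24 h before reading; active means loss of viability signal versus DMSO baseline.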 The method, boiled down:
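HepG2 cells transiently transfected with GAL4-UAS multiple reporter units, dosed 24 h; cytotoxicity read by XTT as loss of signal versus DMSO baseline.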

Test [8] is described as follows: TOX21_p53_BLA_p2_viability: Viability Assessment in the Tox21 HCT-116 p53 Agonism Beta-lactamase Assay, Phase 2 (AID 2283591).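 Also: compound exposure lasted 16 h at 37 °C; actives lower the ATP signal meaning cytotoxicity.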 A digest of the protocol:
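HCT116 p53-bla cells, 4000/well, dosed after 5 h plating (217-fold dilution of DMSO stocks) and incubated 16 h at 37C. Viability taken as cellular ATP by CellTiter-Glo luminescence after 30 min RT; signal loss marks cytotoxicity.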

In test [9] the target is Cellular tumor antigen p53 (Homo sapiens) (UniProt P04637). The experiment in a line: TOX21_p53_BLA_p2_ratio: Tox21 HCT-116 p53 Agonism Beta-lactamase Assay, Ratio, Phase 2 (AID 2283592). The method, boiled down: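 HCT-116 cells with p53-responsive beta-lactamase reporter, 4000 cells/well, preincubated 5 h, then compound in DMSO (217-fold dilution) for 16 h at 37C. CCF4-AM substrate 2 h at room temperature; 460/530 nm emission ratio fitted upward versus DMSO.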
Cellular tumor antigen p53 (Homo sapiens), sequence (P04637 whole entry, looked up): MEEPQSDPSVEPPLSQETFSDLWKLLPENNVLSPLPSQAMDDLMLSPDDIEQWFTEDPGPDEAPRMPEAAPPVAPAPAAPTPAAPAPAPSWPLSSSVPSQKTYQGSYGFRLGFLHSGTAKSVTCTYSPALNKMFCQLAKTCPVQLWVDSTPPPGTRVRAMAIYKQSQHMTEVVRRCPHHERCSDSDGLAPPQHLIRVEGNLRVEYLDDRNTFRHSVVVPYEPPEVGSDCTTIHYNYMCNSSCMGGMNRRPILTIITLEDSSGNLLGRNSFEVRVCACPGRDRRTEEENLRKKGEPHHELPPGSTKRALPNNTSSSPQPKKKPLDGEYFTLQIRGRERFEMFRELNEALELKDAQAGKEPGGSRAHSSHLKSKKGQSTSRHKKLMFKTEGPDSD

Test [10] in a line: TOX21_p53_BLA_p3_viability: Viability Assessment in the Tox21 HCT-116 p53 Agonism Beta-lactamase Assay, Phase 3 (AID 2283593).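 Also: cells exposed to compound for 16 h before reading.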 The method, boiled down: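 HCT116 cells, 4000/well, dosed 5 h after plating by pin transfer (217-fold dilution from DMSO stock) and incubated 16 h at 37C, 5% CO2. Viability read as ATP luminescence with CellTiter-Glo after 30 min at room temperature.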

As a reminder, the AC50 is the midpoint of the concentration-response curve, whichever way the signal moves.

Where “and” joins values, the source holds several entries; their conditions need not be identical. Identical values can stand only once. Records with an inconclusive call do not appear. The source holds several records for some structures; these can differ, active in one and inactive in another. Calls of active or inactive are those of the source. The calls were made as follows, unless noted: active = hit-call score of the fitted dose curve at least 0.9, where 1 is the maximum; inconclusive = response in the unintended direction; inactive = score below 0.9.

As for `c1ccc2ccccc2c1`, the outcome in test [1], in test [2], in [4], in test [5], in test [6] and in [7] was inactive. The compound was classed as inactive in test [8], in test [9] and in test [10]. The half-maximal activity concentration (AC50) in test [3] was 17.4 µM (active).

Regarding `CCCCCCCCOC(=O)c1cc(O)c(O)c(O)c1`, the outcome in [1], in test [2], in [3], in [4], in test [5] and in test [6] was inactive. Further, the compound was called inactive in test [7]. Moreover, the AC50 in [8] was 27.6 µM (active); in test [9], 50 µM (active); in [10], 67.9 µM (active).

On to `CN(C)c1ccc(C(=C2C=CC(=[N+](C)C)C=C2)c2ccc(N(C)C)cc2)cc1`, for which the AC50 in [1] is 2.48 µM (active); in test [2] it was 23.3 µM (active); in test [3], 16.8 µM (active); in test [4], 10.4 µM (active); in test [6] it was 9.3 µM (active); in [7], 12.3 µM (active). Further, the AC50 in [8] is 23.6 µM (active) and 19.1 µM (active) and 23 µM (active); in test [10], 56.6 µM (active) and 17.3 µM (active) and 20.4 µM (active). Moreover, the outcome in test [5] was inactive.

Consider `Cc1cccc2ccccc12`, for which the compound was classed as inactive in [1], in [2], in test [3], in test [4], in test [5] and in test [6]. Also, the call in test [7], in test [8], in test [9] and in test [10] was inactive.

As for `CC(C)(c1cc(Br)c(O)c(Br)c1)c1cc(Br)c(O)c(Br)c1`, the compound was classed as inactive in test [1], in [4], in test [5] and in test [7]. The AC50 in test [2] was 89.2 µM (active); in test [3], 78.2 µM (active); in test [6], 58.3 µM (active); in test [8], 35.7 µM (active) and 46 µM (active); in [10], 55.7 µM (active) and 52.9 µM (active) and 46 µM (active).

On to `O=C(OCCCCCCOC(=O)c1ccccc1)c1ccccc1`, for which the outcome in test [1], in [2], in [3], in [4], in [5] and in test [6] was inactive. For the same compound, in test [7], the compound was classed as inactive.

In the case of `CC[C@H](NC(=O)c1cc(F)ccc1NS(=O)(=O)c1cccc2cccnc12)c1ccccc1`, the outcome in test [1], in test [2], in test [5], in [6], in test [8] and in test [10] was inactive. The figures for the AC50 in test [3] and in [4] were 11.1 µM (active) and 47.8 µM (active), respectively.

As to `c1ccc(C[n+]2cccc3ccccc32)cc1`, the concentration at half-maximal activity (AC50) in [1] was 50 µM (active); in test [2], 35.7 µM (active); in test [3], 26 µM (active); in test [6], 34.4 µM (active). Further, the call in [4], in test [5], in [7], in [8], in [9] and in test [10] was inactive.

On to `O=C(O)Cn1c(=O)n(Cc2ccc(Br)cc2F)c(=O)c2ccc(Cl)cc21`, for which the figures for the AC50 in test [1] and in test [3] were 10.3 µM (active) and 17.7 µM (active), respectively. The compound was called inactive in [2], in test [4], in test [5], in test [6], in test [8] and in [9]. Also, in test [10], the compound was called inactive.

`Cc1c2ccccc2c(C)c2c1ccc1ccccc12`: the AC50 in test [1] was 75.4 µM (active); in test [2], 54.1 µM (active); in test [3] it was 0.714 µM (active); in [4] it was 35 µM (active); in [7] it was 56.2 µM (active); in test [10], 61.5 µM (active). In addition, the compound was called inactive in [5], in test [6], in [7], in [8] and in test [10].

For `CN1C(=O)CC[C@H]1c1cccnc1`, the call in test [1], in [2], in [3], in test [4], in test [5] and in test [6] was inactive. The call in test [7], in test [8] and in [10] was inactive.

For `CCCCCCCCN(C)CCCCCCCC`, the compound was classed as inactive in test [1], in test [2], in test [3], in test [4], in [5] and in [6]. Besides, the compound was called inactive in test [10].

In the case of `Clc1cc(Cl)c2c(c1)N=C1CCCCCN1C2`, the call in test [1], in test [2], in [3], in test [4], in [5] and in test [6] was inactive. Besides, the compound was classed as inactive in [8] and in test [10].

Consider `Cc1cn([C@H]2C[C@H](N=[N+]=[N-])[C@@H](CO)O2)c(=O)[nH]c1=O`, for which the result in [1], in test [2], in test [3], in test [4], in test [5] and in test [6] was inactive. Also, the result in [7], in test [8] and in test [10] was inactive.

On to `Clc1ccccc1C(c1ccccc1)(c1ccccc1)n1ccnc1`, for which the AC50 in test [1] is 29.9 µM (active); in test [2], 28 µM (active); in test [3], 28 µM (active); in test [4], 15.8 µM (active); in test [6], 70.7 µM (active); in test [7] it was 24.2 µM (active). Also, the AC50 in test [8] is 58.2 µM (active); in test [10] it was 81.9 µM (active). In addition, the result in [5], in [8] and in test [10] was inactive.

Regarding `CC(=O)N1CCN(c2ccc(OC[C@H]3CO[C@](Cn4ccnc4)(c4ccc(Cl)cc4Cl)O3)cc2)CC1`, the concentration at half-maximal activity (AC50) in [1] is 12.7 µM (active); in test [2], 90.3 µM (active); in test [3] it was 11.6 µM (active); in test [4], 30.8 µM (active); in test [6], 86.9 µM (active); in test [8], 56.7 µM (active). Also, in [10], the half-maximal activity concentration (AC50) is 46.1 µM (active). For the same compound, the call in test [5], in [7], in test [8] and in test [10] was inactive.

As for `Cc1ncc(CO)c(CO)c1O`, the result in test [1], in [2], in [3], in [4], in test [5] and in [7] was inactive. The outcome in test [8], in test [9] and in test [10] was inactive.

In the case of `NC(=O)c1nc(-c2cccc(-c3cc(F)ccc3OCC(F)(F)C(F)(F)F)c2)n[nH]1`, the call in test [1], in test [2] and in [5] was inactive. For the same compound, the AC50 was 15.8 µM (active) in [3]; 50 µM (active) in [4]; 76.1 µM (active) in test [6]; 65.9 µM (active) in [8]; 74 µM (active) in test [10].
